From the supplement of paper PMC10849652
Targets with a hit are over-represented here; the source holds about 8,800 in all. About 0.5% of all pairs of compound and target were hits.

What was measured:
Experiment in all cases: log2 fold change, soluble protein after heating vs DMSO (PISA); higher = thermal stabilisation; K562 lysate, 10 uM; active = over 0.2 and 3.5 SD of the protein, either way, in both replicates (recomputed)
erlotinib = compound: C#Cc1cccc(Nc2ncnc3cc(OCCOC)c(OCCOC)cc23)c1 [erlotinib]
Procedure, shortened: (§1)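 Soluble protein was defined as the supernatant remaining after 21,000xg for 90 min, following pooling of heated aliquots and adjustment to 0.5% NP-40 at 4°C. Before that, crude K562 extract at 1 mg/mL protein in PBS pH 7.4 with 1 mM MgCl2 was treated with 10 μM compound for 30 min and heated for 3 min across 48°C-58°C. Quantification used TMTpro 16plex LC-MS/MS with channel sums equalised, and values are log-two fold changes in thermal stability relative to solvent controls from duplicates.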

[1] = compound: C/C(=N\NC(=O)C1=CC(=CC=C1)S(=O)(=O)N2CCOCC2)/C3=C(C=CC(=C3)Cl)O
Procedure, shortened: as §1

[2] = compound: C1=CC(=CC=C1C2=NC3=C(N2)C=C(C=C3)C(=O)N)OC4=CC=C(C=C4)Cl
Procedure, shortened: as §1

[3] = compound: C1=CC2=C(C=CC(=C2)/C=C\3/C(=O)NC(=NCC4=CC=CS4)S3)N=C1
Procedure, shortened: as §1

[4] = compound: C1=CC2=NC=CN=C2C=C1/C=C/3\C(=O)NC(=O)S3
Procedure, shortened: as §1

[5] = compound: C1=CC=C(C=C1)C2=NC(=C(N2)C3=CC=NC=C3)C4=CC(=C(C=C4)Cl)O
Procedure, shortened: as §1

[6] = compound: C1=CC=C2C(=C1)C3=NNC4=CC=CC(=C43)C2=O
Procedure, shortened: as §1

[7] = compound: C1CCN(C1)C(=O)NC2=CC=CC(=C2)NC3=NC=C(C(=N3)NCCC4=CN=CN4)Br
Procedure, shortened: as §1

[8] = compound: C1CN(CCC1(CC2=CC=C(C=C2)Cl)N)C3=NC=NC4=C3C=CN4
Procedure, shortened: as §1

IRAK-1-4 Inhibitor I = compound: C1COCCN1CCN2C3=CC=CC=C3N=C2NC(=O)C4=CC(=CC=C4)[N+](=O)[O-] [IRAK-1-4 Inhibitor I]
Procedure, shortened: as §1

Measured: log2 fold change

SSX5 isoform 2 (UniProt O60225)
inactive: erlotinib -0.302 | [1] 0.12 | [2] -0.142 | [3] 0.195 | [4] -0.125 | [5] 0.043 | [6] -0.027 | [7] 0.23 | [8] -0.219 | IRAK-1-4 Inhibitor I 0.007

SFR1 isoform 2 (UniProt Q86XK3)
inactive: erlotinib -0.009 | [1] -0.019 | [2] 0.067 | [3] 0.015 | [4] -0.051 | [5] 0.018 | [6] 0.025 | [7] 0.04 | [8] 0.01 | IRAK-1-4 Inhibitor I 0.001

STK11IP (UniProt Q8N1F8)
inactive: erlotinib 0.015 | [1] 0.008 | [2] -0.002 | [3] -0.071 | [4] 0.007 | [5] -0.007 | [6] 0.025 | [7] -0.029 | [8] 0.033 | IRAK-1-4 Inhibitor I 0.053

SYNRG (UniProt Q9UMZ2)
Chain of UniProt Q9UMZ2 (Q9UMZ2 whole entry, looked up): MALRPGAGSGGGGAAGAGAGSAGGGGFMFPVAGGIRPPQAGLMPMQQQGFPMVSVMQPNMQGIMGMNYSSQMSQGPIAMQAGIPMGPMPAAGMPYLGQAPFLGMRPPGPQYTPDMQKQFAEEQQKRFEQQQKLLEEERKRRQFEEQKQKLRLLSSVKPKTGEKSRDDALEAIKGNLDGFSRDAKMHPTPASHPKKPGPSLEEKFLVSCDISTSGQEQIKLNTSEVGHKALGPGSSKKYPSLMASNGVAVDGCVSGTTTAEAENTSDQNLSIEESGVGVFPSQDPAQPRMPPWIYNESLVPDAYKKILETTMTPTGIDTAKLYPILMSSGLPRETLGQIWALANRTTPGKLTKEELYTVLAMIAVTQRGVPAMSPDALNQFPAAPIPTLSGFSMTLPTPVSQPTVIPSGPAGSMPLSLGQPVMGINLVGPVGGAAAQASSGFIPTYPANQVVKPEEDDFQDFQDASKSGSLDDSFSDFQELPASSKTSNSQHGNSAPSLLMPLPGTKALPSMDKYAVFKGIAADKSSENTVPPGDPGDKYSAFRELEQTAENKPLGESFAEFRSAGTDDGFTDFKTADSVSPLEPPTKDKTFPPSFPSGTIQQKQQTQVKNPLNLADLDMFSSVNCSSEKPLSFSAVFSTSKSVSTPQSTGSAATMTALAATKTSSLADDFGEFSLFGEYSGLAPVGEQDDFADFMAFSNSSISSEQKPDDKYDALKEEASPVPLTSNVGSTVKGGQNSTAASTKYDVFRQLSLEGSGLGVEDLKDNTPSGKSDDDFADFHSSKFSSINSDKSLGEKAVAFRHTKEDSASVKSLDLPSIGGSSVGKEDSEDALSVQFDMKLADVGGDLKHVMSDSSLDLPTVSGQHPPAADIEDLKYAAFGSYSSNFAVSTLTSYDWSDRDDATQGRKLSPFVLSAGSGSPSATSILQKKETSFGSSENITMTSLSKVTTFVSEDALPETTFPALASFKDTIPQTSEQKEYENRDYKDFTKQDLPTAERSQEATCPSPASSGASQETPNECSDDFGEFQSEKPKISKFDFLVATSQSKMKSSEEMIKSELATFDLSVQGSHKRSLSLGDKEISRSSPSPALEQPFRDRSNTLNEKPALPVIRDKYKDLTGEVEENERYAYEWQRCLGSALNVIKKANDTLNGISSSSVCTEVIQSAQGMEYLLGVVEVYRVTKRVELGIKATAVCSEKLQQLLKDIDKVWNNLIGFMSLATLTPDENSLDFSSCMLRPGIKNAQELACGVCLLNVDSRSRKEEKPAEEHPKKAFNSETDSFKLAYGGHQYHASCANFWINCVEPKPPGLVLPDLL
inactive: erlotinib 0.029 | [1] -0.037 | [2] 0.078 | [3] 0.015 | [4] -0.012 | [5] -0.019 | [6] -0.01 | [7] -0.004 | [8] 0.021 | IRAK-1-4 Inhibitor I 0.016

SH3BGRL2 (UniProt Q9UJC5)
Chain of UniProt Q9UJC5 (Q9UJC5 whole entry, looked up): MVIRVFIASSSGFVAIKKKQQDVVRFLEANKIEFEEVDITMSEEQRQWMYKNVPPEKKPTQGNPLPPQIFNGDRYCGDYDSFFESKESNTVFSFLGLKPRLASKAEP
inactive: erlotinib 0.007 | [1] -0.109 | [2] 0.035 | [3] 0.045 | [4] -0.049 | [5] 0.01 | [6] 0.018 | [7] -0.087 | [8] 0.034 | IRAK-1-4 Inhibitor I 0.007

SKA3 (UniProt Q8IX90)
Chain of UniProt Q8IX90 (Q8IX90 whole entry, looked up): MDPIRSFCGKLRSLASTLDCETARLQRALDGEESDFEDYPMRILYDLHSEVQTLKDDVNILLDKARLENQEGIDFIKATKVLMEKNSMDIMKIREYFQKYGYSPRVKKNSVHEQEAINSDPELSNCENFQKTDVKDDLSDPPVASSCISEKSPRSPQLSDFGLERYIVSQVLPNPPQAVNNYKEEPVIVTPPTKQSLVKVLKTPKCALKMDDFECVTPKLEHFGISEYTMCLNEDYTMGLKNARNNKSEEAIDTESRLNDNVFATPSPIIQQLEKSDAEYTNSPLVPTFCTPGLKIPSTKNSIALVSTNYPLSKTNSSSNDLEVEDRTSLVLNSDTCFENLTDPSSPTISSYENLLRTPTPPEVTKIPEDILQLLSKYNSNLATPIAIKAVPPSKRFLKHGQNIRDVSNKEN
inactive: erlotinib 0.018 | [1] -0.081 | [2] 0.02 | [3] -0.01 | [4] -0.052 | [5] -0.022 | [6] 0.001 | [7] -0.02 | [8] 0.042 | IRAK-1-4 Inhibitor I 0.013

STK38 (UniProt Q15208)
inactive: erlotinib -0.018 | [1] -0.029 | [2] -0.063 | [3] -0.005 | [4] 0.038 | [5] 0.029 | [6] 0.176 | [7] -0.002 | [8] 0.055 | IRAK-1-4 Inhibitor I -0.006

STK4 (UniProt Q13043)
Chain of UniProt Q13043 (Q13043 whole entry, looked up): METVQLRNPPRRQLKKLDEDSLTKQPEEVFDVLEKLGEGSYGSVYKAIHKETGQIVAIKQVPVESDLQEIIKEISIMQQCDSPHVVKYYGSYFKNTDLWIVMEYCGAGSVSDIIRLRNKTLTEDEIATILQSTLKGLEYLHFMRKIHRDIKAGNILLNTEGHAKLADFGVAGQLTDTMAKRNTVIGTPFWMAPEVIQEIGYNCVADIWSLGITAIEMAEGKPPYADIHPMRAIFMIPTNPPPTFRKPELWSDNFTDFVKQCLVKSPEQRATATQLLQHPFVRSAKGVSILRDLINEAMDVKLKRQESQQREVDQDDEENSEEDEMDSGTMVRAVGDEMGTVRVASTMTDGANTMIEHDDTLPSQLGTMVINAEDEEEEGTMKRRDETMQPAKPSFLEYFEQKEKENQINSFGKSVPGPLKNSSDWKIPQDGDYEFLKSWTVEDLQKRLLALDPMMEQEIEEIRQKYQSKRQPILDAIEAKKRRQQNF
inactive: erlotinib -0.013 | [1] -0.15 | [2] -0.033 | [3] -0.061 | [4] -0.008 | [5] -0.009 | [6] 0.165 | [7] 0.187 | [8] 0.053 | IRAK-1-4 Inhibitor I 0.018

TAPT1 (UniProt Q6NXT6)
Chain of UniProt Q6NXT6 (Q6NXT6 whole entry, looked up): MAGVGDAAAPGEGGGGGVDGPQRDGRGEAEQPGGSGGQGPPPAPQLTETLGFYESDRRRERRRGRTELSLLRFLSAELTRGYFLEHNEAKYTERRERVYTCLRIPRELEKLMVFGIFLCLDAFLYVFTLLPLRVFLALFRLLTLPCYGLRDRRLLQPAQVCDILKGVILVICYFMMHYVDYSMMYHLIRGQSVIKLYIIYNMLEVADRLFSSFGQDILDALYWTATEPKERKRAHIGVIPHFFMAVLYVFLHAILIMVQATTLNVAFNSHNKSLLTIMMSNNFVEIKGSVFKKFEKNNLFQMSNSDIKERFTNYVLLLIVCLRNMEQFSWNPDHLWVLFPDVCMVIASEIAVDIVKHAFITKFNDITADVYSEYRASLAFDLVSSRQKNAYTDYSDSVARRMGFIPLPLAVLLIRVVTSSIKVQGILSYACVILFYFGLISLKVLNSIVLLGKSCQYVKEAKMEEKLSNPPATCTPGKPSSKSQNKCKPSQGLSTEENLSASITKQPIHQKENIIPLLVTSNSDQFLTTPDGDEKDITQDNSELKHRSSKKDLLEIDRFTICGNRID
inactive: erlotinib 0 | [1] -0.092 | [2] 0.068 | [3] -0.038 | [4] -0.001 | [5] -0.059 | [6] -0.039 | [7] -0.059 | [8] 0.01 | IRAK-1-4 Inhibitor I 0.002

SPATA5 (UniProt Q8NB90)
Chain of UniProt Q8NB90 (Q8NB90 whole entry, looked up): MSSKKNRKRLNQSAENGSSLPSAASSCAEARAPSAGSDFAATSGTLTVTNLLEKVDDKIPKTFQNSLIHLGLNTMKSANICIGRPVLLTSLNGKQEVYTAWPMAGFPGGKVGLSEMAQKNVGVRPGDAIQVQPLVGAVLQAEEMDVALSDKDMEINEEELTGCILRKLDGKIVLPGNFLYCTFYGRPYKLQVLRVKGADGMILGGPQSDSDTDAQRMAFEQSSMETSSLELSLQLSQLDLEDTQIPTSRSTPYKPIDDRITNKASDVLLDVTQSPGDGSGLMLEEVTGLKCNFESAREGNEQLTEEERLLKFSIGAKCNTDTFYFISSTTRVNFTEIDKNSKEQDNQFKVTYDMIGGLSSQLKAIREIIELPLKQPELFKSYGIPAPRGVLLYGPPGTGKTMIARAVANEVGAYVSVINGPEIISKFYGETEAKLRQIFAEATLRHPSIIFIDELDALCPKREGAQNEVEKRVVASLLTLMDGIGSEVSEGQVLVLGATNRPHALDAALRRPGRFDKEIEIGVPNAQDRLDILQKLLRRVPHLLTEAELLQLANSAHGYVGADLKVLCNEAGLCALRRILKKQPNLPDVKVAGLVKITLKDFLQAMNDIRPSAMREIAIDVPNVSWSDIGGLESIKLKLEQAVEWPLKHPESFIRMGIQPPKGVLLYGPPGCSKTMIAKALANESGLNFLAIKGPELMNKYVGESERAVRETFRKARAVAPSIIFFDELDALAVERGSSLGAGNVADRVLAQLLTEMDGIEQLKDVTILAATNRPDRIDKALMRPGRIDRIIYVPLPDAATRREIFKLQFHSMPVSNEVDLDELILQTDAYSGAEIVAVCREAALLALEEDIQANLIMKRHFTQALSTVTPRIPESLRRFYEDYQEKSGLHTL
inactive: erlotinib 0.04 | [1] 0.025 | [2] -0.006 | [3] 0.025 | [4] -0.042 | [5] 0.042 | [6] 0.015 | [7] 0.017 | [8] 0.017 | IRAK-1-4 Inhibitor I 0.016

SLC12A6 (UniProt Q9UHW9)
inactive: erlotinib -0.014 | [1] -0.073 | [2] -0.047 | [3] 0.013 | [4] -0.006 | [5] -0.028 | [6] -0.01 | [7] -0.024 | [8] 0.068 | IRAK-1-4 Inhibitor I -0.01

SLC11A2 isoform 3 (UniProt P49281)
inactive: erlotinib -0.005 | [1] -0.041 | [2] -0.009 | [3] -0.013 | [4] 0 | [5] 0.011 | [6] 0.046 | [7] -0.004 | [8] 0.026 | IRAK-1-4 Inhibitor I 0.024

SRPK1 (UniProt Q96SB4)
inactive: erlotinib 0.015 | [1] -0.04 | [2] 0.121 | [3] 0.016 | [4] 0.003 | [5] 0.05 | [6] 0.017 | [7] -0.01 | [8] 0.007 | IRAK-1-4 Inhibitor I 0.019

STN1 (UniProt Q9H668)
inactive: erlotinib -0.126 | [1] 0.049 | [2] 0.142 | [3] 0.075 | [4] -0.098 | [5] 0.019 | [6] -0.061 | [7] -0.045 | [8] 0.043 | IRAK-1-4 Inhibitor I 0.034

SHCBP1 (UniProt Q8NEM2)
inactive: erlotinib 0.034 | [1] 0.01 | [2] -0.035 | [3] -0.023 | [4] 0.007 | [5] 0.032 | [6] 0.005 | [7] 0.014 | [8] -0.014 | IRAK-1-4 Inhibitor I 0.018

SNCA (UniProt P37840)
inactive: erlotinib -0.265 | [1] -0.037 | [2] 0.098 | [3] 0.025 | [4] -0.147 | [5] -0.02 | [6] 0.044 | [7] -0.056 | [8] -0.085 | IRAK-1-4 Inhibitor I 0.019

SQLE (UniProt Q14534)
inactive: erlotinib -0.025 | [1] 0.056 | [2] 0.019 | [3] -0.03 | [4] -0.028 | [5] 0.007 | [6] 0.074 | [7] -0.019 | [8] -0.084 | IRAK-1-4 Inhibitor I 0.023

SNX6, A0A0A0MRI2
inactive: erlotinib 0.012 | [1] 0.056 | [2] -0.029 | [3] 0.04 | [4] -0.028 | [5] 0.013 | [6] -0.073 | [7] 0.024 | [8] -0.047 | IRAK-1-4 Inhibitor I -0.013

SMAP2 (UniProt Q8WU79)
inactive: erlotinib -0.009 | [1] -0.018 | [2] 0.073 | [3] 0 | [4] 0.023 | [5] -0.2 | [6] 0.015 | [7] 0.037 | [8] 0.023 | IRAK-1-4 Inhibitor I 0.044

STK26 (UniProt Q9P289)
inactive: erlotinib 0.008 | [1] -0.007 | [2] -0.005 | [3] -0.009 | [4] 0.002 | [5] -0.002 | [6] 0.06 | [7] 0.03 | [8] -0.011 | IRAK-1-4 Inhibitor I -0.018

SF3B6 (UniProt Q9Y3B4)
inactive: erlotinib 0.011 | [1] 0.047 | [2] 0 | [3] 0.001 | [4] 0.043 | [5] 0.034 | [6] 0.044 | [7] 0.004 | [8] -0.034 | IRAK-1-4 Inhibitor I -0.024

SMG7 (UniProt Q92540)
inactive: erlotinib 0.007 | [1] -0.03 | [2] -0.022 | [3] -0.058 | [4] -0.066 | [5] -0.047 | [6] -0.032 | [7] -0.077 | [8] -0.01 | IRAK-1-4 Inhibitor I -0.011

SLC27A2 (UniProt O14975)
Chain of UniProt O14975 (O14975 whole entry, looked up): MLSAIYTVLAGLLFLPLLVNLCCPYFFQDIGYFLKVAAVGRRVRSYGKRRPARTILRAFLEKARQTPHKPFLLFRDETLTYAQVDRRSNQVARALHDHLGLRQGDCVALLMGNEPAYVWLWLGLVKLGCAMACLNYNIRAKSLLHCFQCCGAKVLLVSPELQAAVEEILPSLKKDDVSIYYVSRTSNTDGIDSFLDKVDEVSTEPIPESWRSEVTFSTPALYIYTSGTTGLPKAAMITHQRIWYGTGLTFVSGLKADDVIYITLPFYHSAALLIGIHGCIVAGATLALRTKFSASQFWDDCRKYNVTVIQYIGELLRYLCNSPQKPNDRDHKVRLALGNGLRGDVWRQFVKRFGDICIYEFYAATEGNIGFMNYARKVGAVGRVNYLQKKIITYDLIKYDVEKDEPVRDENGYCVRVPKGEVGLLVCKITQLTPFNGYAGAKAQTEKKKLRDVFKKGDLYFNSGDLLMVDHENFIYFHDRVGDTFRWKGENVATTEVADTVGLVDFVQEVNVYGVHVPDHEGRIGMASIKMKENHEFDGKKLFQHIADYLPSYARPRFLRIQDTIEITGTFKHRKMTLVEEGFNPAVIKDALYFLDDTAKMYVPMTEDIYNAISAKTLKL
inactive: erlotinib -0.025 | [2] -0.122 | [3] 0.099 | [4] 0.048 | [5] 0.007 | [6] -0.016 | [7] -0.038 | [8] -0.035
active: [1] 0.478 | IRAK-1-4 Inhibitor I 0.614

SRSF7 (UniProt Q16629)
inactive: erlotinib 0.019 | [1] -0.068 | [2] -0.043 | [3] 0.002 | [4] -0.066 | [5] -0.02 | [6] -0.016 | [7] 0.032 | [8] 0.008 | IRAK-1-4 Inhibitor I -0.03

SHKBP1 (UniProt Q8TBC3)
inactive: erlotinib -0.005 | [1] -0.064 | [2] 0.058 | [3] 0.004 | [4] 0.011 | [5] 0.01 | [6] -0.018 | [7] 0.076 | [8] 0.189 | IRAK-1-4 Inhibitor I 0.022

SMYD3 (UniProt Q9H7B4)
inactive: erlotinib 0.094 | [1] 0.104 | [2] 0.009 | [3] -0.036 | [4] 0.064 | [5] -0.021 | [6] -0.036 | [7] -0.022 | [8] -0.038 | IRAK-1-4 Inhibitor I 0.001

TANK (UniProt Q92844)
inactive: erlotinib 0 | [1] -0.089 | [2] -0.015 | [3] -0.069 | [4] 0.003 | [5] 0.025 | [6] 0.089 | [7] 0.082 | [8] 0 | IRAK-1-4 Inhibitor I 0.028

SPHK1 isoform 2 (UniProt Q9NYA1)
inactive: erlotinib -0.055 | [1] -0.462 | [2] -0.059 | [3] 0.038 | [4] 0.034 | [5] -0.097 | [6] -0.066 | [7] 0.016 | [8] 0.038 | IRAK-1-4 Inhibitor I 0.018

SYNE2 isoform 2 (UniProt Q8WXH0)
inactive: erlotinib -0.09 | [1] -0.069 | [2] -0.023 | [3] -0.156 | [4] -0.04 | [5] -0.015 | [6] -0.146 | [7] -0.064 | [8] 0.037 | IRAK-1-4 Inhibitor I 0.127

TAF6L (UniProt Q9Y6J9)
Chain of UniProt Q9Y6J9 (Q9Y6J9 whole entry, looked up): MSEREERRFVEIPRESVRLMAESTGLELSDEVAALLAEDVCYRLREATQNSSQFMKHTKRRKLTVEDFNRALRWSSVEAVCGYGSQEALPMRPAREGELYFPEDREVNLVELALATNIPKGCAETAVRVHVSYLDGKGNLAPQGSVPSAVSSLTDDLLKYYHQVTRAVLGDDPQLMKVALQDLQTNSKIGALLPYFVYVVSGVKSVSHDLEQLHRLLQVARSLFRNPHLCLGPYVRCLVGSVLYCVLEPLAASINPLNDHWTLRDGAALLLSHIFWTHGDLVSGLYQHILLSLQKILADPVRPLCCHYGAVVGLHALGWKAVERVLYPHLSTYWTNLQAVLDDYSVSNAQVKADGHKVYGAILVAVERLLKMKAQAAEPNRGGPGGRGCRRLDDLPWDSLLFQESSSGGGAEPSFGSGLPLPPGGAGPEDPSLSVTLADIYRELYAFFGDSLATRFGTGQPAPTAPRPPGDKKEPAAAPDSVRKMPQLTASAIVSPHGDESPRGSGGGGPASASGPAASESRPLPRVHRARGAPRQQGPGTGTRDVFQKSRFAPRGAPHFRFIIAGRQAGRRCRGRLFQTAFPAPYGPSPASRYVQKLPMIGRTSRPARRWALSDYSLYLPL
inactive: erlotinib -0.013 | [1] 0.174 | [2] -0.077 | [3] 0.005 | [4] 0.025 | [5] 0.055 | [6] 0.055 | [7] 0.022 | [8] -0.104 | IRAK-1-4 Inhibitor I 0.051
